According to PubChem BioAssay (Tox21):
Inconclusive results are not listed. Values without a mark were called inactive. Calls come from the whole dose curve; as a rule, active = well fitted inhibition curve with a large enough effect in the repeat runs; inconclusive = weak or mixed curves, or effect the other way; inactive = no such curve, though single readings can be large or run the other way.

Target: Androgen receptor (Homo sapiens) (UniProt P10275)
Assay: qHTS assay to identify small molecule antagonists of the androgen receptor (AR) signaling pathway using the MDA cell line (AID 743042; note: nearly all actives have a fitted effect of over 55% in size)
Settings: MDA-kb2 AR-luc, MMTV luciferase, R1881 antagonist, 16 h; series mostly up to 70.3 µM; activity change, negative = inhibition: at the top concentration
Summary of the method: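 Antagonist mode: compounds plus R1881 agonist added to MDA-kb2 AR-luc cells, incubated 16 h at 37C. Luciferase reporter luminescence quantified, with multiplexed CellTiter-Fluor readout for cell viability.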
% is set by controls: 0 for no effect and ±100 for the full control effect.

Sequence of Androgen receptor (Homo sapiens) (P10275 whole entry, looked up): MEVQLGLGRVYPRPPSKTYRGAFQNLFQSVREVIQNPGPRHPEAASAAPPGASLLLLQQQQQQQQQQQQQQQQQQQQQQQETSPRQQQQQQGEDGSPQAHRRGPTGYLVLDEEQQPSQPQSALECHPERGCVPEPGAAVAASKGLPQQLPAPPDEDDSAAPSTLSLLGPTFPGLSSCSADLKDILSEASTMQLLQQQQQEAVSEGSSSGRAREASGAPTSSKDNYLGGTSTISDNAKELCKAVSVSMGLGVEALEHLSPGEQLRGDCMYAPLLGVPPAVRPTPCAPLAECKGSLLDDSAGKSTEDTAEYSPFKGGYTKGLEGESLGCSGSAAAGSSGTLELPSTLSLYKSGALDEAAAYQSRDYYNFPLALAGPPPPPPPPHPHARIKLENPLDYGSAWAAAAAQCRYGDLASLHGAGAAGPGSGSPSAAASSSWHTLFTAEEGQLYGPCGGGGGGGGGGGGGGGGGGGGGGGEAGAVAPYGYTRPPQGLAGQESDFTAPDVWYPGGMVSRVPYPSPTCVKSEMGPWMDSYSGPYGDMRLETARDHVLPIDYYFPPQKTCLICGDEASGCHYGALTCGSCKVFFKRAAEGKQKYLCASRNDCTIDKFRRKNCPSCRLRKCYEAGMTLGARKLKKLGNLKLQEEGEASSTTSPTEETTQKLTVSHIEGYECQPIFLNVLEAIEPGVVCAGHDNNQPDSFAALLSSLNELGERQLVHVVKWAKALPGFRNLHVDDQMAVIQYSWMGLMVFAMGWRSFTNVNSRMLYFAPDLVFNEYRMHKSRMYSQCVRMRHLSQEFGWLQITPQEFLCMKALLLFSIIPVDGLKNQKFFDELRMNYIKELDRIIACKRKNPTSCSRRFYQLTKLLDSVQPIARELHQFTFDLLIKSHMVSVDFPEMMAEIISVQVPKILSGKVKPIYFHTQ

Compound	activity change, negative = inhibition
CCCCCCCC(=O)OCCCCCC	8.37%
Nc1ccc(NC(=O)c2ccc(N)cc2)cc1	38.9%
CCN(CC)C(=O)/C(C#N)=C/c1cc(O)c(O)c([N+](=O)[O-])c1	-1.66%
CCOC(=O)c1ccc(NC(=O)CN2CCCCC2)cc1	35.7%
